Laboratory results taken from PubChem BioAssay (NCI).
About 83,000 compounds went through this panel and 20% of them were active in at least one assay; those are over-represented in the sample as a whole.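 In brief: 96-well plates, 48 h treatment, single concentration, percent growth endpoint.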 Unmarked numbers belong to inactive results. The source made the active and inactive calls. How the source made its calls: active means growth percent below 10; inactive means the rest.

Experiments:
Assay in all cases: NCI-60 one-dose screen, 48 h (100 = growth as untreated, 0 = no growth, -100 = all killed)
Conditions in all cases: 10 µM unless noted
HCT-15 colon = tested on: HCT-15 colon
HT29 colon = tested on: HT29 colon
SNB-19 CNS = tested on: SNB-19 CNS
U251 CNS = tested on: U251 CNS
SK-MEL-5 melanoma = tested on: SK-MEL-5 melanoma
UACC-62 melanoma = tested on: UACC-62 melanoma
LOX IMVI melanoma = tested on: LOX IMVI melanoma
SK-MEL-28 melanoma = tested on: SK-MEL-28 melanoma
PC-3 prostate = tested on: PC-3 prostate

Compound	growth (HCT-15 colon)	growth (HT29 colon)	growth (SNB-19 CNS)	growth (U251 CNS)	growth (SK-MEL-5 melanoma)	growth (UACC-62 melanoma)	growth (LOX IMVI melanoma)	growth (SK-MEL-28 melanoma)	growth (PC-3 prostate)
S=c1nc2oc(-c3ccccc3)c(-c3ccccc3)c2c(/N=C\c2ccco2)[nH]1	85.6%	98.3%	95.2%	91.4%	94.6%	90.9%	92.9%	109%	
O=C(Cc1ccc(/C=C/C(=O)c2ncc[nH]2)cc1)Nc1cc(C(F)(F)F)cc(C(F)(F)F)c1	62.4%	26.3%	77.3%	38.5%	93.1%	80.9%	34.5%	104%	85.3%
O=C(CSc1nc(-c2ccccc2)cc(=O)[nH]1)Nc1nc(-c2ccccc2)cs1	89.7%	99.1%	105%	99.9%	85.7%	69.1%	96.6%	111%	78.8%
O=C(Nc1ccccc1O)c1ccc(CNC(=O)c2ccsc2Nc2ccnc(C(F)(F)F)c2)cc1	28%	28.7%	52.3%	1.39% (active)	-8.81% (active)	9.79% (active)	34.5%	51.3%	14.5%
CCCCNc1nnc2n(Cc3ccccc3)c(=O)c3c4c(sc3n12)CCCC4	30.5%	24.8%	56.5%	48.5%	27.7%	32.5%	30.2%	60.7%	42.7%
